From ChEMBL document CHEMBL4513216, “Probing the Open Global Health Chemical Diversity Library for Multistage-Active Starting Points for Next-Generation Antimalarials” (ACS Infect Dis, 2020) come the findings set out here.

Screen size: about 68,000 compounds; about 2,700 (4%) showed an effect of 50% or more. The sample holds strong results, similar compounds and a random draw of the others, so the mix is not that of the screen.

This test concerns Plasmodium berghei. Description: Screen against P. berghei liver stage (PbLuc), transformed with Luciferase, at 2uM. The test is classed as functional, HepG2. The note with it: tested at 2 uM.
`CC(C)c1nnc2n1CCN(Cc1nc3c(F)cccc3[nH]1)C2`: the INHIBITION is listed as 45.4%.
The value for `Cc1nccn1-c1ccc(=O)n(CCNC(=O)c2cccs2)n1` was -47.31%.
Turning to `COCCN1C[C@H]2CN(C(=O)C3CC3)CCN2C1=O`, the INHIBITION worked out at 14.65%.
The value for `CCNC(=O)[C@@H]1C[C@H](NC(=O)Cn2ccnc2)CN1Cc1ccsc1` was -35.46%.
Turning to `COc1ncccc1C1CC(=O)NCc2nc3ccccn3c21` (stereo not drawn), the INHIBITION is on record as 29.41%.
To `CC(C)CS(=O)(=O)CCNC(=O)Nc1cccc2ncccc12` belongs -41.73%; to `COC(=O)c1ccn(COc2ccccc2Cl)n1`, 8.41%.
To `Cc1cc(F)ccc1N1CCC(N2C[C@@H](C)[C@@](C)(O)C2)CC1` belongs 67.28%.
To `Cc1csc(CNC(=O)NC(C)c2ccc3c(c2)OCCO3)n1` (stereo not drawn) belongs 39.83%.
In the case of `CC(C)CN1CCC(C(=O)Nc2cc(C(F)(F)F)c[nH]c2=O)CC1`, the INHIBITION was determined as -68.89%.
To `CCCc1n[nH]c(C2CN(C(=O)CCn3cc(C)cn3)CCO2)n1` (stereo not drawn) belongs 14.21%; to `CC(C)c1ncncc1C(=O)N1CCCN(Cc2ccccc2)CC1`, 56.02%; to `CCCn1nc2c(cc1=O)CN(Cc1nnc(C3CC3)o1)CC2`, -7.73%.
The value for `CC(C)Oc1ncnc2c1CCN(Cc1ccco1)CC2` was 27.44%; that for `Cc1nc(N2CCC(CN3CCCC3)CC2)c2cnn(C)c2n1` was 7.08%; that for `OC(COCc1ccco1)CN1CCc2c(ncn2C2CC2)C1` (stereo not drawn) was 35.23%.
Turning to `Cc1ncc(CN2CCN(c3ccc4nncn4n3)C(C)C2)s1` (stereo not drawn), the INHIBITION stood at 64.71%.
The value for `COc1ccc(CN2CCC=C(C(C)NC(C)=O)C2)cc1` (stereo not drawn) was 60.13%; that for `Cc1nn(C)cc1C1=NS(=O)(=O)N(C)C(C(=O)Nc2ccc(Br)cc2)=C1` was 22.84%.
Consider `CN(Cc1cnc(N)nc1)C(=O)C1CC(=O)N(Cc2ccncc2)C1` (stereo not drawn), for which the INHIBITION amounted to 59.8%.
Turning to `Cc1cc(CN(C)C(=O)NC(C)Cc2ccco2)no1` (stereo not drawn), the INHIBITION is on record as 45.62%.
Regarding `Cc1ncsc1CCN(C)C(=O)C(c1cccnc1)N1CCOCC1` (stereo not drawn), the INHIBITION is -13.13%.
The value for `N#Cc1cccc(N2CCCC3(CN(C(=O)NC4CC4)CCO3)C2)c1` (stereo not drawn) was 6.36%.
The value for `NC(=O)CCNC(=O)C1(N2CCCCC2)Cc2ccccc2C1` was 14.19%; that for `CN1CCC(NC(=O)Nc2cnn(-c3ccccc3Cl)c2)C1=O` (stereo not drawn) was 15.75%.
For the compound `Cc1ncsc1CN(Cc1ccccc1)Cc1ncc[nH]1`, the INHIBITION is listed as -43.51%.
To `Cc1noc(CN(C)CC2CCCN(CCc3ccc(Cl)cc3)C2)n1` (stereo not drawn) belongs 35.26%.
The value for `O=C(NCc1nccs1)N1CCOC(c2ccccc2Cl)C1` (stereo not drawn) was -71.45%; that for `Cc1nc(CN(C)CC2CCCN(CCc3ccc(Cl)cc3)C2)no1` (stereo not drawn) was -7.76%; that for `CN(Cc1c(F)cccc1Cl)C(=O)Nc1cnn(CC(N)=O)c1` was 11.07%.
The value for `CCc1nc(C2CCCN2C(=O)c2ccc(N3CCCC3)nn2)no1` (stereo not drawn) was 63.46%; that for `c1cc2c(cc1CN1CCC(Cc3noc(C4CC4)n3)CC1)OCCO2` was 1.52%; that for `CCc1ccccc1N1CC(c2nnc(N)s2)CC1=O` (stereo not drawn) was 51.78%.
On to `COCCC1(C(=O)O)CCCN(C(=O)c2cc(C)oc2C)C1` (stereo not drawn), for which the INHIBITION is recorded as -11.55%.
As for `CC(C(=O)NCc1ccnc(N2CCCCCC2)c1)n1cccn1` (stereo not drawn), the INHIBITION is reported as 53.33%.
The value for `O=S(=O)(c1ccc2c(c1)OCCO2)N1CCc2ccccc2C1` was 50.57%; that for `O=C(C1CCCN(C2CCOCC2)C1)N1CCc2ncccc2C1` (stereo not drawn) was 34.71%; that for `Cc1ccc(CN2CCN(C(=O)c3ccc(Br)o3)CC2)cc1` was 45.77%.
The value for `CCn1c(CN2CCN(C(=O)C3CCC3)CC2)nc2c(F)cccc21` was 10.22%.
The value for `CCOc1ccccc1NC(C)C(=O)N(C)Cc1cccc(F)c1` (stereo not drawn) was 4.8%.
On to `CN(C)c1ccc(CCNC(=O)NCc2ccc(N(C)C)nc2)cc1`, for which the INHIBITION came to -18.67%.
To `Cc1cc(CN2CCN(C(=O)NCc3ccco3)CC2)no1` belongs -24.5%; to `Clc1ccccc1CCN1CCN(c2ccc3nncn3n2)CC1`, 50.77%; to `N#Cc1c(-c2ccccc2)csc1N`, 30.76%.
To `COc1ccc(Br)c(C(=O)NCC2CC2)c1` belongs 9.21%; to `C[C@@H]1CN(C2CCN(c3ccccc3F)CC2)C[C@]1(C)O`, 43.44%.
With `CN(Cc1c(F)cccc1Cl)C(=O)Cn1cnc(C#N)n1`, the INHIBITION is -6.73%.
As for `CSc1ccc2c(C)cc(N[C@@H](C)CO)nc2c1`, the INHIBITION worked out at 71.67%.
Take `CN(Cc1n[nH]c2c1CCCC2)c1nc(C2CC2)nc2c1CCNCC2`: the INHIBITION was found to be 14.55%.
For `Cc1nn(C)c(C)c1CCC(=O)NCC1(C(N)=O)CCOCC1`, the INHIBITION was 25.73%.
The value for `O=C(c1cccc(S(=O)(=O)NCCc2nccs2)c1)N1CCOCC1` was 3.58%; that for `CCCc1nc(CN2CCCC2c2cnn(C)c2)cs1` (stereo not drawn) was 58.52%; that for `COCCOCC(=O)NCCCOC1CCCc2ccccc21` (stereo not drawn) was 12.22%.
